Bioassay records: PubChem, several laboratories
KLF5 inhibitor: suppresses KLF5 promoter-driven expression; AID 1700; 290,000 compounds, 0.23% hits; DLD-1 KLF5 promoter-luciferase reporter, luminescence; inhibition, % at 5 µM;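 active = inhibition above a per-plate limit of that plate's mean compound inhibition plus 3 SD, cut at about 60% in these data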;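 also: higher means less KLF5 promoter-driven luciferase light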
Ba/F3 V617F tox: lowers viability of Ba/F3 cells expressing EpoR and JAK2V617F; ATP luminescence; inhibition, % at 5.6 µM; AID 1446; 220,000 compounds, 1.1% hits;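 active = inhibition above the campaign mean plus 3 SD over all tested compounds, cut at about 24% in these data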;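 also: cytokine-independent growth of Ba/F3 cells driven by EpoR plus mutant JAK2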
APP 5UTR inh: APP translation inhibition | inhibition, % at 2 µM | AID 1285 | 190,000 compounds, 0.82% hits | SH-SY5Y APP 5'UTR-luciferase reporter, luminescence;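 active = inhibition above a set limit, derived from the sample mean plus 3 SD, cut at about 45% in these data; inconclusive = one replicate passes the limit while the other fails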
aSyn UTR inh: 5' untranslated region of α-synuclein, MLPCN primary screen | inhibition, % (tested at 7.5 µM) | 300,000 compounds, 0.82% hits | alpha-synuclein 5'UTR reporter, inhibitor activity; in the data active = inhibition above about 60%; inconclusive = no clear call, values can overlap the other calls;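 also: H4 neuroglioblastoma cells stably carrying SNCA 5'UTR luciferase fusion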
BaF3 tox: reduces parental Ba/F3 cell viability, JAK2V617F counter-screen; CellTiter-Glo ATP luminescence; 220,000 compounds, 1.1% hits; inhibition, % at 5.6 µM;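 active = inhibition above a per-campaign cutoff, the mean inhibition of all tested compounds plus 3 SD, cut at about 27% in these data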
IEC-6 tox: kills IEC-6 intestinal cells in KLF5 counter-screen | IEC-6 cytotoxicity, luminescence viability | inhibition, % at 5 µM | 290,000 compounds, 0.78% hits | AID 1825; in the data active = inhibition above about 22%
BaF3 tox 2: reduces parental Ba/F3 viability, JAK2V617F counter-screen; shares compounds with Ba/F3 V617F tox; CellTiter-Glo luminescence; cells kept alive by added IL-3; inhibition, % at 5.6 µM; 580 compounds, 31% hits; AID 1520;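 active = cell growth inhibition above the hit limit set in the earlier mutant JAK2 cell screen, cut at about 27% in these data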
JAK2V617F confrm: Ba/F3 EpoR-JAK2V617F viability loss, confirmation | AID 1521 | shares compounds with Ba/F3 V617F tox | CellTiter-Glo luminescence | 580 compounds, 66% hits | inhibition, % at 5.6 µM;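 active = mean inhibition above the hit cutoff derived in the earlier primary screen, cut at about 25% in these data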;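 also: higher means lower luminescence from reduced cell ATP and viability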
Each line names hits and unclear results; the compound was inactive in the other large screens (follow-up assays come after a bar, where shown). A selection: hits, their analogues and other compounds. The true share with any hit is near 2.2%.

O=C(CCNC(=O)c1ccc(Cl)cc1)Nc1ccccc1N1CCCC1	none (no result: KLF5 inhibitor, Ba/F3 V617F tox, APP 5UTR inh, BaF3 tox, IEC-6 tox)
Cc1noc(NC(=O)c2ccc(Cl)c(Cl)c2)c1Cl	Ba/F3 V617F tox 29 | BaF3 tox 2 inactive | JAK2V617F confrm 47
Cn1cnc([N+](=O)[O-])c1S(=O)(=O)c1ccc(Cl)cc1	Ba/F3 V617F tox 26.3 | BaF3 tox 2 inactive | JAK2V617F confrm 68.8
C1=C2C[N+]3(CCCC3)CC2Cc2ccc3ccccc3c21 (stereo not given)	Ba/F3 V617F tox 64, BaF3 tox 55
CC(C)(C)N(Cc1ccccc1)C(=O)COc1cccnc1[N+](=O)[O-]	none (no result: Ba/F3 V617F tox, APP 5UTR inh, BaF3 tox)
CCCCCCCOc1ccc(OC(=O)c2ccncc2)cc1	Ba/F3 V617F tox 52 | BaF3 tox 2 65 | JAK2V617F confrm 93
Cc1ccc(OCCOC(=O)Cn2nc(C)c([N+](=O)[O-])c2C)cc1	Ba/F3 V617F tox 26.1 | BaF3 tox 2 inactive | JAK2V617F confrm inactive
O=C(N/N=C/c1cc([N+](=O)[O-])ccc1O)c1cccc2cc[nH]c12	Ba/F3 V617F tox 33.9, aSyn UTR inh 68.0 (no result: APP 5UTR inh) | BaF3 tox 2 inactive | JAK2V617F confrm 28.4
O=C(c1ccccc1)c1ccccc1N1C(=O)C=CC1=O	Ba/F3 V617F tox 32.0 (no result: APP 5UTR inh) | BaF3 tox 2 inactive | JAK2V617F confrm 26.2
O=C(N/N=C/c1c(Cl)cccc1Cl)c1n[nH]c2c1CCCC2	none
COc1ccccc1NC(=O)C1C2CCCCC21 (stereo not given)	Ba/F3 V617F tox 94 | BaF3 tox 2 inactive | JAK2V617F confrm inactive
CC1=C(C)CC(C(=O)NCc2cccc(Cl)c2)C(C(=O)O)C1 (stereo not given)	none (no result: Ba/F3 V617F tox, APP 5UTR inh, BaF3 tox)
COc1ccc2cc(C#N)c(SCC(=O)N3CC(=O)Nc4ccccc43)nc2c1	none (no result: APP 5UTR inh)
O=C(Nc1ccccc1Cl)NC1(C(=O)NCc2cccnc2)CCCCC1	none (no result: Ba/F3 V617F tox, APP 5UTR inh, BaF3 tox)
COc1ccc(CC(=O)NC2CC2)cc1OC	none (no result: Ba/F3 V617F tox, APP 5UTR inh, BaF3 tox)
CC1=CC(C)(C)Nc2ccc(OC(=O)c3ccco3)cc21	Ba/F3 V617F tox 43.1 | BaF3 tox 2 37.1 | JAK2V617F confrm 83.0
CC(C)(C)c1cc(NC(=O)CCl)n(-c2ccccc2)n1	Ba/F3 V617F tox 30.4 (no result: APP 5UTR inh) | BaF3 tox 2 inactive | JAK2V617F confrm 81.1
CC[n+]1c(C)sc2c3ccsc3ccc21	none
Cc1ccc(NC(=O)CSCC(=O)NCc2cccc(C(F)(F)F)c2)cc1	none (no result: KLF5 inhibitor, Ba/F3 V617F tox, APP 5UTR inh, BaF3 tox, IEC-6 tox)
CCOC(=O)c1c(C)[nH]c(C)c1S(=O)(=O)NC(C)Cc1ccco1 (stereo not given)	none (no result: Ba/F3 V617F tox, APP 5UTR inh, BaF3 tox)
Cc1cc(C)cc(N(C(C)C(=O)NCc2ccc3c(c2)OCO3)S(C)(=O)=O)c1 (stereo not given)	none
C=CCN1C(=O)C(C)(C)N(C(=O)c2cccc([N+](=O)[O-])c2)c2ccccc21	none (no result: Ba/F3 V617F tox, APP 5UTR inh, BaF3 tox)
CC(Oc1ccc(F)cc1)C(=O)Nc1cc(S(=O)(=O)N2CCOCC2)ccc1N1CCCCC1 (stereo not given)	none (no result: KLF5 inhibitor, Ba/F3 V617F tox, APP 5UTR inh, BaF3 tox, IEC-6 tox)
Nc1nc(=S)c2ncn(C3OC(CO)C(O)C3O)c2[nH]1 (stereo not given)	Ba/F3 V617F tox 45.0 (no result: APP 5UTR inh) | BaF3 tox 2 inactive | JAK2V617F confrm 29.6
CCc1ccc(Nc2ccc(S(=O)(=O)N3CCOCC3)cc2[N+](=O)[O-])cc1	Ba/F3 V617F tox 82 | BaF3 tox 2 inactive | JAK2V617F confrm inactive
Cc1cnc(NC(=O)CSc2ccc(Cl)cc2)s1	none
COc1ccc(C)cc1NC(=O)C1CCN(C(=O)Cc2ccccc2)CC1	Ba/F3 V617F tox 41.5 | BaF3 tox 2 inactive | JAK2V617F confrm inactive
Cc1ccc(N=CC=C2OC(C)(C)C(C)(C)O2)c(C)c1	none
Cc1ccc(CNC(=O)CSCc2ccc(F)cc2)cc1	none
CNC(=O)c1nnsc1S(=O)c1ccc(Cl)cc1 (stereo not given)	Ba/F3 V617F tox 43.6, APP 5UTR inh 86.5 | BaF3 tox 2 inactive | JAK2V617F confrm 70.1
Cc1ccc2c(c1)C=CC(C)(C)S2=O (stereo not given)	none
O=C(O)CC(NC(=O)Nc1ccccc1)c1ccc(OC2CCCC2)cc1 (stereo not given)	Ba/F3 V617F tox 33 | BaF3 tox 2 inactive | JAK2V617F confrm inactive
Cc1nnsc1C(=O)N/N=C/c1ccc2ccccc2c1O	APP 5UTR inh 76, aSyn UTR inh 120
